Data published in the supplement of paper PMC10849652.
Targets with a hit are over-represented here; the source holds about 8,800 in all. About 0.5% of all pairs of compound and target were hits.

Legend:
Assay in all cases: log2 fold change, soluble protein after heating vs DMSO (PISA); higher = thermal stabilisation; K562 lysate, 10 uM; active = over 0.2 and 3.5 SD of the protein, either way, in both replicates (recomputed)
[1] = compound: C1=CC=C(C=C1)[C@H](COC2=CC3=C(C=C2)NC(=O)N3)NC(=O)C4=CC=CN(C4=O)CC5=CC(=C(C=C5)F)F
In short: (§1)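 Following dounce homogenisation of K562 pellets in PBS pH 7.4 with 1 mM MgCl2, crude extract at 1 mg/mL protein was incubated for 30 min with 10 μM compound. Aliquots were then heated for 3 min over 48°C-58°C and pooled, NP-40 was added to 0.5% at 4°C, and soluble protein was recovered as the supernatant at 21,000xg for 90 min. Channel-sum-equalised TMTpro 16plex LC-MS/MS quantified this protein. Each value, from duplicates, is a log-two fold change in thermal stability relative to solvent controls.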

[2] = compound: CC1=C(SC2=C1C(=N[C@H](C3=NN=C(N32)C)CC(=O)N)C4=CC=C(C=C4)Cl)C
In short: as §1

[3] = compound: CC1=C2C(=CC=C1)N=C(N(C2=O)C3=CC=CC=C3C)CN4C=NC5=C(N=CN=C54)N
In short: as §1

[4] = compound: Cc1sc2c(c1C)C(c1ccc(Cl)cc1)=N[C@@H](CC(=O)OC(C)(C)C)c1nnc(C)n1-2
In short: as §1

[5] = compound: c1ccc([C@@H]2C[C@H]2NC2CCNCC2)cc1
In short: as §1

Measured: log2 fold change

METTL7A (UniProt Q9H8H3)
UniProt Q9H8H3, sequence (Q9H8H3 whole entry, looked up): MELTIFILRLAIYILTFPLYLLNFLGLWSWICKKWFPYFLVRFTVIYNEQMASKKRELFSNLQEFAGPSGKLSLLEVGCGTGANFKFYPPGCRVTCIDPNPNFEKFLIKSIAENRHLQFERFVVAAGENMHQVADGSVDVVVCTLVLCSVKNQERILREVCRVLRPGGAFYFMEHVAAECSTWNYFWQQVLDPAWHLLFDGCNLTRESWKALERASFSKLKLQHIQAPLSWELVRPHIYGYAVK
inactive: [1] 0.069 | [2] -0.059 | [3] -0.078 | [4] -0.008 | [5] -0.074

KIF14 (UniProt Q15058)
UniProt Q15058, sequence (Q15058 whole entry, looked up): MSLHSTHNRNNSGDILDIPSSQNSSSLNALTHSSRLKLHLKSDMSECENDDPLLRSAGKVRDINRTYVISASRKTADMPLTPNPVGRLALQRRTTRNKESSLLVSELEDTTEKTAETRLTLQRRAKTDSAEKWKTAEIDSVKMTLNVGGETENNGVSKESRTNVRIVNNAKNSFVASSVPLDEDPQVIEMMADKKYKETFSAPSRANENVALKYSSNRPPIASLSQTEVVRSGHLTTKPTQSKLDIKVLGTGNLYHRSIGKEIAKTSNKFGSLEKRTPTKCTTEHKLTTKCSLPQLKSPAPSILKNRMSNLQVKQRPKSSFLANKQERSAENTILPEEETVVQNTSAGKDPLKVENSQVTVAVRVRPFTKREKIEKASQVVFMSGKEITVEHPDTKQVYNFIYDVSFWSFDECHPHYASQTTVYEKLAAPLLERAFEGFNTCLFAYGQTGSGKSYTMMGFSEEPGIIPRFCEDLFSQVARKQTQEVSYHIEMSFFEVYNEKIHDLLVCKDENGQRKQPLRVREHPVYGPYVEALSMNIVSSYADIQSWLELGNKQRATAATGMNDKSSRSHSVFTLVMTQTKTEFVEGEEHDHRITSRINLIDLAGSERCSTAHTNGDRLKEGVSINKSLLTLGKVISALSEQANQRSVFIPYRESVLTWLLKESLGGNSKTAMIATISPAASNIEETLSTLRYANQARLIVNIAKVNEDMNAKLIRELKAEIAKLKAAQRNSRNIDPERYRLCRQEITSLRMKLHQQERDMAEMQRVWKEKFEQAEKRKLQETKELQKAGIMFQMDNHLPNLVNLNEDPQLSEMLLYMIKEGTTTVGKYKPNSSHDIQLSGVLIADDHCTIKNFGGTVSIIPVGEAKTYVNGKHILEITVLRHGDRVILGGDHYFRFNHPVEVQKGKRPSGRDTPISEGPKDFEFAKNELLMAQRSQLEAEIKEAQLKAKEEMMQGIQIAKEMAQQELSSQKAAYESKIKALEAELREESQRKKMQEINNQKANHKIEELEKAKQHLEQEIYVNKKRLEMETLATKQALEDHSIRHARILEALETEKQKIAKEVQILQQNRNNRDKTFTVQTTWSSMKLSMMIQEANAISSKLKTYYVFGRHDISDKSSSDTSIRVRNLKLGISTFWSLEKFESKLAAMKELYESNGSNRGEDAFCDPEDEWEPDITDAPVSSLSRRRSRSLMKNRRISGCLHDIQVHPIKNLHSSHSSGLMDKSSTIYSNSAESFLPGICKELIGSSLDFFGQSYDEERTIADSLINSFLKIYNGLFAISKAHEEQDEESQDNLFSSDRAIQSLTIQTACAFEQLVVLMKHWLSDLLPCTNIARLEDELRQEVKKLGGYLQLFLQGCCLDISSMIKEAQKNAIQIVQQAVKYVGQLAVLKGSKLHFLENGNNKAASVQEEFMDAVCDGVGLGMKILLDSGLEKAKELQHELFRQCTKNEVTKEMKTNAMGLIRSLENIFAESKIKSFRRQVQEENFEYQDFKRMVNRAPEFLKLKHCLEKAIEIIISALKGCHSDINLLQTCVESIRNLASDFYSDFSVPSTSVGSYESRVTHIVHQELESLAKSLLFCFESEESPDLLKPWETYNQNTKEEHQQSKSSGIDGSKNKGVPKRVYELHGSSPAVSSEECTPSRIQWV
inactive: [1] 0.028 | [2] -0.148 | [3] 0.059 | [4] -0.012 | [5] 0.039

MAP4K2 (UniProt Q12851)
UniProt Q12851, sequence (Q12851 whole entry, looked up): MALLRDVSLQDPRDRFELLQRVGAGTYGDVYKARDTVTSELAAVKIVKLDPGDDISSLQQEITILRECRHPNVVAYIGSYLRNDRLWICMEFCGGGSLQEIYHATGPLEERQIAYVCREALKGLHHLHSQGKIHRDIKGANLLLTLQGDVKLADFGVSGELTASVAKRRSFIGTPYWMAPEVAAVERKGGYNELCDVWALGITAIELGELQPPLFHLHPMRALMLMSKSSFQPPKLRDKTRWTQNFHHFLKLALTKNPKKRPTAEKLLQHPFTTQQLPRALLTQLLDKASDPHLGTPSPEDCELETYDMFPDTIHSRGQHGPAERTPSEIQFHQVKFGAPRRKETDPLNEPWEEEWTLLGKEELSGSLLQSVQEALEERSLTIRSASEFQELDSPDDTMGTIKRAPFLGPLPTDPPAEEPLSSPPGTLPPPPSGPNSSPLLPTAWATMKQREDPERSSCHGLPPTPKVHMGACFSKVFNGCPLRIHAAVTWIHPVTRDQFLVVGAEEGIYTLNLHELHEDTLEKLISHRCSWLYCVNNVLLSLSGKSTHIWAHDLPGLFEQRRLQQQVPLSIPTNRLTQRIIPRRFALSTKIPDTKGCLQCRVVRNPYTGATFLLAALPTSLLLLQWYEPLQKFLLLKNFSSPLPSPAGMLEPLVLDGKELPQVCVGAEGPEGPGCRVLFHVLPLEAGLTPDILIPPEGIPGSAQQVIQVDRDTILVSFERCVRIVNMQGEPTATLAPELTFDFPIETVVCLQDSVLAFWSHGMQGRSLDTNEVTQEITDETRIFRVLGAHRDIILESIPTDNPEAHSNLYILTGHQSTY
inactive: [1] -0.088 | [2] 0.053 | [3] 0.022 | [4] -0.13 | [5] -0.087

MRPL46 (UniProt Q9H2W6)
inactive: [1] 0.022 | [2] -0.012 | [3] 0.021 | [4] 0.026 | [5] 0.199

KIF21A isoform 5 (UniProt Q7Z4S6)
UniProt Q7Z4S6, sequence (Q7Z4S6 whole entry, looked up): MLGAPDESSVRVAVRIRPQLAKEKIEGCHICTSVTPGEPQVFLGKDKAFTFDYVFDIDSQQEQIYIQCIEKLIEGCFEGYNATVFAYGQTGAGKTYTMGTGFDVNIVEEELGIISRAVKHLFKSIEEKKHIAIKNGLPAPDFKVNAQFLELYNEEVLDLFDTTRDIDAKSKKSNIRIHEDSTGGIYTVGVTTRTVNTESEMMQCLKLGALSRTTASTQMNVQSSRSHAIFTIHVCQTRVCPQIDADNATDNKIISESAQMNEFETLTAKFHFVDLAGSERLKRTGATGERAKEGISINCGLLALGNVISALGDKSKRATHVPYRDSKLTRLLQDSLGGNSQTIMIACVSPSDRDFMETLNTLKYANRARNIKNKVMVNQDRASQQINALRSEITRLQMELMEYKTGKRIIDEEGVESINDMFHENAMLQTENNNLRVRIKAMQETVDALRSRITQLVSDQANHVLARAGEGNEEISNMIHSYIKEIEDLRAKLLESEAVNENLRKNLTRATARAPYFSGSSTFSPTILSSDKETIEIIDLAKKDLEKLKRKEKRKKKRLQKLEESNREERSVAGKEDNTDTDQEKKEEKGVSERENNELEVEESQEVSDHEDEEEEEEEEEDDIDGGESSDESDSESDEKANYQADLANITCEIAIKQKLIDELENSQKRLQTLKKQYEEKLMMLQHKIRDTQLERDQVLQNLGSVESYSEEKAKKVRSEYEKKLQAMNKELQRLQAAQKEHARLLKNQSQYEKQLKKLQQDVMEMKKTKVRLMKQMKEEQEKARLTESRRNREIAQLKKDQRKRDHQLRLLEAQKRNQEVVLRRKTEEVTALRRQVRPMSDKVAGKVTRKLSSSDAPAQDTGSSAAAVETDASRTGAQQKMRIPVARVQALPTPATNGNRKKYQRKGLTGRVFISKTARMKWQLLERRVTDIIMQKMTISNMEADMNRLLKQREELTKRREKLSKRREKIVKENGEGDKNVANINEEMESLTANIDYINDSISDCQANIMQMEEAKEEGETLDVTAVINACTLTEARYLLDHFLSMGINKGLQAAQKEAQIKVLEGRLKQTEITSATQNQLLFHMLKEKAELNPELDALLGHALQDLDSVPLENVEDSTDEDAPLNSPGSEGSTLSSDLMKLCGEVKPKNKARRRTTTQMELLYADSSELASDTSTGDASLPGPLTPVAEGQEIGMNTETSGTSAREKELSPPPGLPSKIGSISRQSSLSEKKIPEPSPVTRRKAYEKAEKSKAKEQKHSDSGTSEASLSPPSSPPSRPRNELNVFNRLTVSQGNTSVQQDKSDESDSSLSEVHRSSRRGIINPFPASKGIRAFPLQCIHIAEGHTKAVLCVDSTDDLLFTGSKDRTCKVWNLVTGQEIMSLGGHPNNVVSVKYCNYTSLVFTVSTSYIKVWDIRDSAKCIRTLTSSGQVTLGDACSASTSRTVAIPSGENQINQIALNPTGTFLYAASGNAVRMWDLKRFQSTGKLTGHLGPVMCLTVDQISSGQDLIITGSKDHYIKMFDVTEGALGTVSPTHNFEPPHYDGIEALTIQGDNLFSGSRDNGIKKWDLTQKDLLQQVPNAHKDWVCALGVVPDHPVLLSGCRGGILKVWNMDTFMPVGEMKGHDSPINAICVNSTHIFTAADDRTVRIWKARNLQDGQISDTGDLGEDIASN
inactive: [1] -0.023 | [2] 0.024 | [3] -0.003 | [4] 0.009 | [5] 0.118
